A selection: hits, their analogues and other compounds. The true share with any hit is near 19%.
TDP1 cell CPT – DT40-hTDP1 cell growth loss with CPT. 12% of 420,000 active. chicken DT40 Tdp1-/-;hTDP1 cells + 20 nM CPT, ATP luminescence, 48 h. AID 686979. Potency, µM (top dose mostly 46.2 µM), for the others: at the top dose activity change, negative = growth inhibition, usual class: inhibitors; note: potency is the fitted concentration of half-maximal effect; % is set by controls: 0 for no effect and ±100 for the full control effect; nearly all actives have a fitted effect of over 55% in size
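Chicken DT40 Tdp1-/- cells stably complemented with human TDP1 were seeded at 400 cells/well in medium containing 20 nM camptothecin, exposed to pin-transferred compounds, and grown at 37 °C for at least 48 hr. Viability was read as ATP luminescence.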
HepG2 viability – kills HepG2 cells in TGF-b inhibitor counter-screen; AID 588856; Potency, µM (series often up to 46.1 µM), for the others: top-dose activity change, negative = cytotoxicity, most hits filed as cytotoxic; HepG2 CAGA-GFP viability, ATP luminescence, 18 h; 0.76% of 410,000 active; note: potency is the fitted concentration of half-maximal effect
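CellTiter-Glo luminescence gave cytotoxicity after 18 hours at 37 degrees C. The cells were HepG2 CAGA-GFP in 1% FBS DMEM, stimulated with 500 pg/mL TGF-beta after compound addition. %Activity was normalised to no-cell wells (complete cell-killing) and DMSO (no toxicity), and curves were fitted and classified.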
TDP1 block – TDP1 (human) enzyme inhibition; recombinant TDP1, AlphaScreen DNA substrate cleavage; 0.28% of 350,000 active; Q9NUW8; Potency, µM (top dose mostly 130 µM), without a hit: at the top dose activity change, negative = inhibition, actives largely listed as inhibitors; AID 485290; note: potency is the fitted concentration of half-maximal effect; % is set by controls: 0 for no effect and ±100 for the full control effect; nearly all actives have a fitted effect of over 40% in size
Target sequence (Q9NUW8 whole entry, looked up): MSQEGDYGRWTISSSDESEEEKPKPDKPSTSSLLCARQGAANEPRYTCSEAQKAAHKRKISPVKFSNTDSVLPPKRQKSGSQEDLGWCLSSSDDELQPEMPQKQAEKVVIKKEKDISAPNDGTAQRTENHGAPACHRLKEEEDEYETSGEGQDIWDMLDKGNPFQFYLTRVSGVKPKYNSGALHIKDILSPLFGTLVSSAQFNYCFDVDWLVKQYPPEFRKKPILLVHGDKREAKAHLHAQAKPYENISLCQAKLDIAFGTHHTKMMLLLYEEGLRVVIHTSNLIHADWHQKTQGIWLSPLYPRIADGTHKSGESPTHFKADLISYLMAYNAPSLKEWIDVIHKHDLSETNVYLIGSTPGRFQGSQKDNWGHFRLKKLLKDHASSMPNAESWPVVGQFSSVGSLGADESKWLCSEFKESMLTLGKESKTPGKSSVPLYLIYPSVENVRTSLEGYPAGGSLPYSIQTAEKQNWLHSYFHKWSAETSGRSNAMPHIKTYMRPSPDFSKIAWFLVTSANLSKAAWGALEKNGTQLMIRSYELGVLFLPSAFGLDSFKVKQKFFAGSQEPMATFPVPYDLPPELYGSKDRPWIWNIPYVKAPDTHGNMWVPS
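Recombinant E. coli-expressed Tdp1 (1 nM) preincubated with compound 15 min at RT, then 5'-biotin/3'-phosphotyrosine-FITC DNA substrate (15 nM) added for 5 min. AlphaScreen beads (10 ug/ml) added, 10 min RT; tyrosine-FITC cleavage read as signal loss.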
DT40 TDP1 no CPT – qHTS for Inhibitors of human tyrosyl-DNA phosphodiesterase 1 (TDP1): qHTS in cells in absence of CPT | AID 686978, 2013 | 15% of 420,000 active | DT40 Tdp1-/- hTDP1 cells, no CPT, ATP luminescence, 48 h | Potency, µM (highest dose often 46.2 µM), inactives show at the highest dose activity change, negative = growth inhibition, usual class: inhibitors; note: potency is the fitted concentration of half-maximal effect; % is set by controls: 0 for no effect and ±100 for the full control effect; nearly all actives have a fitted effect of over 55% in size
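Stably hTDP1-transfected Tdp1-null chicken DT40 cells were treated with library compounds minus camptothecin and grown for at least 48 hr at 37 °C, after which cellular ATP was quantified by luminescence.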
IL1B secr inh – blocks inflammasome-driven IL-1 beta release. THP-1 LPS/ATP IL-1B secretion, AlphaLISA, 16 h; stronger effect = lower value. activity change, % at 57.5 µM. 4.7% of 360,000 active. AID 743279; in the data active = activity change below about -50%; inconclusive = mostly about -30% to -49%; note: % is set by controls: 0 for no effect and ±100 for the full control effect
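Secreted IL-1B measured by AlphaLISA bead assay after 16 h compound exposure of THP-1 cells; compounds (final up to 57.5 uM) added 1 h before LPS (250 ng/mL) and ATP (1.25 mM) stimulation; lower signal means less secretion.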
TGFb SMAD3 inh – blocks TGF-b signaling; 1.2% of 410,000 active; HepG2 CAGA-GFP TGF-b/SMAD3 reporter, GFP fluorescence, 18 h; TGF-beta stimulated, 500 pg/mL final; AID 588855; Potency, µM (highest dose often 46.1 µM), for the others: at the highest dose activity, negative = inhibition, usual class: inhibitors; note: potency is the fitted concentration of half-maximal effect; % is set by controls: 0 for no effect and ±100 for the full control effect; nearly all actives have a fitted effect of over 65% in size
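Inhibition of TGF-beta-driven CAGA-GFP reporter expression in HEPG2 cells is measured by cellular GFP fluorescence after 18 h stimulation with 500 pg/mL recombinant TGF-beta in 1% FBS medium at 37 degrees C.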
* hit, by the source's call; i = inactive; ? = inconclusive; nt = not tested or not shown; [ ] = another dose, or the depositor's remark. Unless noted, calls come from the whole dose curve; as a rule, active = well fitted curve in the direction sought with a large enough effect; inconclusive = small, poorly fitted or top-dose-only effect, or another doubt; inactive = no such curve, though single readings can be large; an effect the other way counts as inactive or inconclusive.

SMILES	TDP1 cell CPT	HepG2 viability	TDP1 block	DT40 TDP1 no CPT	IL1B secr inh	TGFb SMAD3 inh
Cc1ccc(-c2csc3ncnc(Sc4nnnn4C4CC4)c23)cc1	10µM*	1%	nt	11µM*	nt	25%
Clc1ccc(-c2csc(=Nc3cccnc3)n2CCCn2ccnc2)cc1Cl	23µM*	-45%	11%	15µM*	-88*	?
O=C(Nc1cccc(C(F)(F)F)c1)c1ccc2nc(-c3ccco3)c(-c3ccco3)nc2c1	21µM*	-35%	-5%	?	-1	?
CCOC(=O)c1ccc(NC(=O)CSc2nccn2Cc2ccc(OC)cc2)cc1	15µM*	-35%	9%	?	nt	?
O=C(O)C1=CC(O)[C@@H](O)C(O)C1 (some centres not stated)	0%	nt	4%[56.1 µM]	-2%	nt	nt
O=C(Nc1ccc2nc(-c3cccnc3)[nH]c2c1)C1CCCCC1	?	6%	1%	15µM*	26	0%
COCCn1c(CCC(=O)Nc2ccc(C)c(Cl)c2)nc2cccnc21	?	-3%	8%	-73%	nt	6%
Cc1cccc(N2CCN(S(=O)(=O)c3cc(C(=O)Nc4ccccc4Cl)ccc3F)CC2)c1C	?	-2%	5%	23µM*	nt	0%
CCn1cc(/C=N\NC(=O)c2cc(-c3ccccc3OC)nc3ccccc23)c(C)n1	?	-14%	3%	16µM*	-2	3%
COc1ccc(Cl)cc1C(=O)NCCN(C)C	-3%	-16%	2%	-6%	0	-5%
S=C(S)O[C@@H]1C[C@@H]2C[C@H]1[C@@H]1CCC[C@H]21	-30%	nt	14%[56.1 µM]	-21%	nt	nt
CCC[C@H]1CN(c2ccc(OC)cc2)C(=O)[C@@H]1CC(=O)Nc1ccccc1	?	-4%	nt	?	-8	-3%
Brc1ccsc1-c1csc(-c2ccncc2)n1	-3%	-34%	nt	?	13	-10%
Cc1ccc2c(c1)[C@H]1[C@H](CO2)[C@H](c2ccccc2)[C@]2(C)C(=O)N(Cc3ccc(F)cc3)CC(=O)N12	?	-3%	10%	21µM*	?	-17%
CCOC(=O)c1cccc(NC(=O)CSc2nncn2-c2ccccn2)c1	7%	-1%	2%	-21%	-9	-3%
CC(NS(=O)(=O)c1ccc(F)cc1)C(=O)Nc1ccc2c(c1)OCCO2 (configuration not stated)	-9%	0%	2%	-24%	i	3%
C=CCn1cc(C(=O)OCC)c(=O)c2ccc(F)cc21	-2%	2%	7%	10%	22	2%
CCOC(=O)c1cc2c(=O)n3ccccc3nc2n(CC2CCCO2)c1=NC(=O)c1cccc(C)c1 (configuration not stated)	5.2µM*	-7%	-3%	5.8µM*	nt	-5%
COc1ccc(-n2nccc2-c2nn(-c3cccc(OC)c3)c(=O)n(C)c2=O)cc1	?	-42%	5%	?	nt	-11%
Cc1ccc(CSC2=NC(C)(C)Nc3ccccc32)c(C)c1	-28%	-34%	-11%	?	nt	?
Cc1cc(C)cc(N(CC(=O)NCCSc2ccccn2)S(=O)(=O)c2ccccc2)c1	?	-46%	3%	26µM*	-12	15%
CCCCCCCCNC(=O)c1cccnc1SCC(=O)Nc1ccccc1OC	?	-24%	3%	21µM*	15	-9%
COc1cc(/C=C/C(=O)OCC(=O)Nc2cc(C)on2)ccc1OCC#N	-26%	-7%	-1%	-1%	-2	1%
CCOC(=O)c1ccc(NC(=O)CSc2nccn2-c2cc(C)cc(C)c2)cc1	23µM*	-25%	10%	18µM*	nt	-28%

Compound activity (PubChem BioAssay)
